The panel holds about 83,000 compounds, 20% with a hit somewhere; the sample as a whole holds those more often.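 A percent growth of 40 corresponds to 60% growth inhibition; 0 means no net growth; -100 means all cells died. Active threshold: below 10.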 Values without a mark were called inactive. Active and inactive are the calls of the source.
Legend:
Test in all cases: NCI-60 one-dose screen, 48 h (100 = growth as untreated, 0 = no growth, -100 = all killed)
Details in all cases: 10 µM unless noted
[1] = system: NCI-H23 lung
[2] = system: NCI-H226 lung
[3] = system: HOP-62 NSCLC
[4] = system: NCI-H460 lung
[5] = system: HOP-92 NSCLC
[6] = system: A549/ATCC NSCLC
[7] = system: 786-0 renal
[8] = system: COLO 205 colon
[9] = system: DU-145 prostate
[10] = system: K-562 leukemia
[11] = system: MALME-3M melanoma
[12] = system: MDA-MB-231 breast
[13] = system: RXF 393 renal
[14] = system: SF-268 CNS
[15] = system: SF-295 CNS
[16] = system: SF-539 CNS
[17] = system: UACC-257 melanoma
[18] = system: M14 melanoma
[19] = system: NCI-H522 lung

SMILES: CC1=C(O)[C@@](C)(CCCCC[C@H](C)CCCCc2ccc(O)cc2)OOC1=O
- growth [1]: 85.2%
- growth [2]: 107%
- growth [3]: 91.1%
- growth [4]: 108%
- growth [5]: 75.2%
- growth [6]: 96.9%
- growth [7]: 105%
- growth [8]: 107%
- growth [9]: 113%
- growth [10]: 94.4%
- growth [11]: 87.3%
- growth [12]: 85.2%
- growth [13]: 111%
- growth [14]: 110%
- growth [15]: 90.4%
- growth [16]: 101%
- growth [17]: 89.8%
- growth [18]: 96.6%

SMILES: Nc1ccc(-c2nc3cc(F)ccc3[se]2)cc1F
- growth [1]: 33.9%
- growth [2]: -13.2% (active)
- growth [3]: 51.4%
- growth [4]: 11.7%
- growth [5]: 66%
- growth [6]: 39.9%
- growth [7]: 101%
- growth [8]: 56.2%
- growth [9]: 96.8%
- growth [10]: 93%
- growth [11]: 102%
- growth [12]: 42.3%
- growth [13]: 82.6%
- growth [14]: 80.8%
- growth [15]: 87.6%
- growth [16]: 86.9%
- growth [17]: 98.1%
- growth [18]: 91.8%

SMILES: O=C(CC1(O)C(=O)N(Cc2ccccc2)c2ccccc21)c1ccc(C(=O)NCC2CCC3(CC2)OOC2(CCCCC2)OO3)cc1 (stereo unspecified)
- growth [1]: -72.2% (active)
- growth [2]: -34.8% (active)
- growth [3]: -48.2% (active)
- growth [4]: -51.4% (active)
- growth [5]: -72% (active)
- growth [19]: -28% (active)
- growth [6]: -53.6% (active)
- growth [7]: -73.1% (active)
- growth [8]: -52.9% (active)
- growth [9]: -100% (active)
- growth [10]: -48.3% (active)
- growth [11]: -73% (active)
- growth [12]: -65.8% (active)
- growth [13]: -81% (active)
- growth [14]: -62% (active)
- growth [15]: 10.7%
- growth [16]: -83.2% (active)
- growth [17]: -21% (active)
- growth [18]: 13.1%

SMILES: CN(C)C(=O)Oc1ccc(Br)cc1
- growth [1]: 102%
- growth [2]: 101%
- growth [3]: 93%
- growth [4]: 104%
- growth [5]: 107%
- growth [19]: 95.6%
- growth [6]: 100%
- growth [7]: 98.6%
- growth [8]: 102%
- growth [9]: 107%
- growth [10]: 96.5%
- growth [11]: 98%
- growth [12]: 105%
- growth [13]: 107%
- growth [14]: 110%
- growth [15]: 91.3%
- growth [16]: 108%
- growth [17]: 95%
- growth [18]: 104%

SMILES: CCCCN(CCCC)P(=O)(Oc1ccccc1)Oc1ccccc1
- growth [1]: 53.7%
- growth [2]: 73.9%
- growth [3]: 85.8%
- growth [4]: 59.9%
- growth [5]: 48.3%
- growth [19]: 37.9%
- growth [6]: 49%
- growth [7]: 75%
- growth [8]: 75.2%
- growth [10]: 46.2%
- growth [11]: 119%
- growth [12]: 69.3%
- growth [13]: 55.8%
- growth [14]: 84%
- growth [15]: 64.5%
- growth [16]: 100%
- growth [17]: 70.4%
- growth [18]: 52.3%

SMILES: CC(=O)OCC1O[C@@H]([S-])C(OC(C)=O)[C@H](OC(C)=O)[C@@H]1OC(C)=O.[Au+].c1ccc(CN2[CH-]N(Cc3ccccc3)C(c3ccccc3)=C2c2ccccc2)cc1
- growth [1]: 28.5%
- growth [2]: 72.5%
- growth [4]: 62%
- growth [5]: -7.44% (active)
- growth [19]: -47.6% (active)
- growth [6]: 76.3%
- growth [7]: 40.1%
- growth [8]: 13.8%
- growth [9]: 68.5%
- growth [10]: 1.59% (active)
- growth [11]: -30.2% (active)
- growth [12]: -29.4% (active)
- growth [13]: -52.3% (active)
- growth [14]: 33.4%
- growth [16]: 70.7%
- growth [17]: 65.5%
- growth [18]: 48.5%

SMILES: CC(C)(C)C(=O)OCOP(=O)(NCc1ccccc1)C1CCCN(O)C1=O (stereo unspecified)
- growth [1]: 49.1%
- growth [2]: 32.4%
- growth [3]: 23.4%
- growth [4]: 7.07% (active)
- growth [5]: 34%
- growth [19]: 8.18% (active)
- growth [6]: 29.9%
- growth [7]: 23.9%
- growth [8]: 45.7%
- growth [9]: 55%
- growth [10]: 32.3%
- growth [11]: 19.9%
- growth [12]: 22.6%
- growth [13]: 8.85% (active)
- growth [14]: 10.5%
- growth [15]: 60.3%
- growth [16]: 45.2%
- growth [17]: 57.3%
- growth [18]: 38.4%

SMILES: CCOC(=O)[C@@H](C)C[C@H](Cc1ccccc1)NC(=O)c1csc([C@@H](C[C@H](C(C)C)N(C)C(=O)[C@@H](NC(=O)[C@H]2CCCCN2C)C(C)(C)C)OC(C)=O)n1
- growth [1]: 24.5%
- growth [2]: 55.2%
- growth [3]: 11.8%
- growth [4]: 6.23% (active)
- growth [5]: 28.5%
- growth [19]: -40.3% (active)
- growth [6]: 10.3%
- growth [7]: 4.58% (active)
- growth [8]: -75.6% (active)
- growth [9]: 2.47% (active)
- growth [10]: 5.06% (active)
- growth [11]: 62.4%
- growth [12]: -5.5% (active)
- growth [13]: 23.8%
- growth [14]: 24.9%
- growth [15]: -8.4% (active)
- growth [16]: -13.6% (active)
- growth [17]: 41.7%
- growth [18]: -14.6% (active)

SMILES: CC(=O)O[C@H]1CC[C@@]2(C)C(=CC[C@H]3[C@@H]4C[C@@H](N5CC5)[C@H](C(C)=O)[C@@]4(C)CC[C@@H]32)C1
- growth [1]: 98.5%
- growth [2]: 92.2%
- growth [3]: 83.4%
- growth [4]: 93.2%
- growth [5]: 80.7%
- growth [19]: 88.7%
- growth [6]: 100%
- growth [7]: 101%
- growth [8]: 99.2%
- growth [9]: 105%
- growth [10]: 72.4%
- growth [11]: 98.1%
- growth [12]: 91.4%
- growth [13]: 103%
- growth [14]: 93.2%
- growth [15]: 97.5%
- growth [16]: 88.8%
- growth [17]: 112%
- growth [18]: 95.6%

SMILES: Nc1ccc(OCCNS(=O)(=O)c2cccc(S(=O)(=O)F)c2)c(Cl)c1
- growth [1]: 95.5%
- growth [2]: 96.5%
- growth [3]: 90%
- growth [4]: 102%
- growth [5]: 87.5%
- growth [19]: 74.6%
- growth [6]: 84.8%
- growth [7]: 88.8%
- growth [8]: 110%
- growth [10]: 95.1%
- growth [11]: 86.2%
- growth [12]: 100%
- growth [14]: 102%
- growth [15]: 89.2%
- growth [16]: 93.5%
- growth [17]: 75.4%
- growth [18]: 97.3%

SMILES: COC(=O)[C@@H](C)C[C@H](Cc1ccccc1)NC(=O)c1csc([C@@H](C[C@H](C(C)C)N(C)C(=O)[C@@H](NC(=O)[C@H]2CCCCN2C)C2CCCCC2)OC(C)=O)n1
- growth [1]: 16.1%
- growth [2]: 20.5%
- growth [3]: -19.8% (active)
- growth [4]: 1.05% (active)
- growth [5]: -13.2% (active)
- growth [19]: -32.1% (active)
- growth [6]: 11.4%
- growth [7]: 3.22% (active)
- growth [8]: -75.7% (active)
- growth [9]: 6.23% (active)
- growth [10]: -0.636% (active)
- growth [11]: 56.9%
- growth [12]: -3.53% (active)
- growth [13]: 65.5%
- growth [14]: 8.92% (active)
- growth [15]: -3.03% (active)
- growth [16]: -22.3% (active)
- growth [17]: 48%
- growth [18]: -35.1% (active)

SMILES: CNC(=O)Oc1cccc(C(F)(F)F)c1
- growth [1]: 108%
- growth [2]: 90%
- growth [3]: 107%
- growth [4]: 114%
- growth [5]: 106%
- growth [19]: 95.2%
- growth [6]: 103%
- growth [7]: 105%
- growth [8]: 107%
- growth [9]: 128%
- growth [10]: 113%
- growth [11]: 140%
- growth [12]: 103%
- growth [13]: 146%
- growth [14]: 118%
- growth [15]: 130%
- growth [16]: 122%
- growth [17]: 102%
- growth [18]: 101%
